Inconclusive results are not listed. Active and inactive are the calls of the source. Calls come from the whole dose curve; as a rule, active = well fitted curve in the direction sought with a large enough effect; inconclusive = small, poorly fitted or top-dose-only effect, or another doubt; inactive = no such curve, though single readings can be large; an effect the other way counts as inactive or inconclusive.
Potency is the fitted concentration of half-maximal effect.

One assay in a line: qHTS of pediatric cancer cell lines to identify multiple opportunities for drug repurposing: Primary screen for DAOY cells (AID 1347090).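 For activity change, negative = cytotoxic: plate controls were DMSO for no effect and bortezomib for full effect.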 Note: nearly all actives have a fitted effect of over 55% in size. To be noted: DAOY medulloblastoma viability, CellTiter-Glo luminescence, 48 h; series mostly up to 46 µM; activity change, negative = cytotoxic: at the top concentration. A digest of the protocol: (§1)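 Cell viability, CellTiter-Glo luminescence; 500-1,000 cells/well, 8- or 11-point titration, 48 h compound exposure at 37 degrees C, 5% CO2. Controls: DMSO neutral, bortezomib 2.3 µM final as positive.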
Background: In qHTS, concentration-response curves come from the screen itself.
On to `CCCCCC(=O)O[C@]1(C(C)=O)CC[C@H]2[C@@H]3CCC4=CC(=O)CC[C@]4(C)[C@H]3CC[C@@]21C`, for which the Potency was 21.1 µM (active). The same measure, in the same setting: the figure for `Nc1c2ccccc2nc2ccccc12` is 21.1 µM (active).

Turning to `O=C1OC2(c3ccccc31)c1cc(I)c(O)c(I)c1Oc1c2cc(I)c(O)c1I`, the “activity change, negative = cytotoxic” value was -28.6% (inactive). Take `Nc1ccc2cc3ccc(N)cc3nc2c1`: the Potency was 26.6 µM (active).

Take `CC(=O)Oc1ccc(C2(c3ccc(OC(C)=O)cc3)Oc3ccccc3NC2=O)cc1`: the Potency was 13.3 µM (active).

A short description of a further assay: qHTS of pediatric cancer cell lines to identify multiple opportunities for drug repurposing: Primary screen for SJ-GBM2 cells (AID 1347091).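 For activity change, negative = cytotoxic: plate controls were DMSO neutral control for no effect and bortezomib for full effect.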 To be noted: SJ-GBM2 viability, CellTiter-Glo luminescence, 48 h; series mostly up to 46 µM; activity change, negative = cytotoxic: at the top concentration. Summed up: as §1
For `O=C(O)c1ccccc1Nc1cc(Cl)ccc1C(=O)O`, the “activity change, negative = cytotoxic” value is 19.4% [at 16.1 µM] (inactive). Regarding `Cc1cc(OCCOCC[N+](C)(C)Cc2ccccc2)ccc1C(C)(C)CC(C)(C)C`, the Potency is 21.1 µM (active). Same read-out and setting: the figure for `O=C1NCCN1CCN1CCC(c2cn(-c3ccc(F)cc3)c3ccc(Cl)cc23)CC1` is 10.6 µM (active). Regarding `CCCCCOc1ccc(C2SC(=O)NC2=O)cc1OCC` (centres undefined), the “activity change, negative = cytotoxic” value is 3.56% (inactive). Consider `CCCCCCCCCCCCCC[N+](C)(C)C`, for which the Potency was 11.9 µM (active).

With `COC(=O)c1cc(S(N)(=O)=O)ccc1OC`, the “activity change, negative = cytotoxic” value was -1.96% (inactive).

For `C=CC[N+]1([C@H]2C[C@H]3[C@@H]4CC[C@H]5C[C@H](OC(C)=O)[C@@H](N6CCCCC6)C[C@]5(C)[C@H]4CC[C@]3(C)[C@H]2OC(=O)CC)CCCCC1`, the “activity change, negative = cytotoxic” value was 28.3% (inactive).

With `Nc1cc(C(F)(F)F)ccc1S`, the “activity change, negative = cytotoxic” value was 13.3% (inactive).

As to `CCCCCCCCCCCC[N+](C)(C)Cc1ccccc1`, the “activity change, negative = cytotoxic” value is 5.46% (inactive). In the case of `Cc1ccc(/C=N/n2c(-c3ccccc3)csc2=S)cc1`, the “activity change, negative = cytotoxic” value is 11.2% (inactive). With `CC[C@@]1(O)C(=O)OCc2c1cc1n(c2=O)Cc2c-1nc1ccccc1c2/C=N/OC(C)(C)C`, the Potency was 0.0266 µM (active). Still for that read-out and setting: the figure for `CCCCCCOC(=O)NC(=N)c1ccc(NCc2nc3cc(C(=O)N(CCC(=O)OCC)c4ccccn4)ccc3n2C)cc1` is 21.1 µM (active).

Turning to `O=C(Nc1ccc(Cl)cc1)Nc1ccc(Cl)c(C(F)(F)F)c1`, the Potency was 3.35 µM (active). Take `CN1CCC(Nc2ncc3ncnc(Nc4ccc(F)c(Cl)c4)c3n2)CC1`: the “activity change, negative = cytotoxic” value was -9.59% (inactive).

`CC[C@@H]([C@H](C)O)n1ncn(-c2ccc(N3CCN(c4ccc(OC[C@@H]5CO[C@@](Cn6cncn6)(c6ccc(F)cc6F)C5)cc4)CC3)cc2)c1=O`: the Potency was 18.8 µM (active). As to `CCOC(=O)C(=O)CCc1ccccc1`, the “activity change, negative = cytotoxic” value is 17.1% (inactive). Take `Cc1ccc(CCn2c3c(c4cc(Cl)ccc42)CN(C)CC3)cn1`: the “activity change, negative = cytotoxic” value is 1.98% (inactive).

Turning to `CCC1=C[C@@H]2CN(C1)Cc1c([nH]c3ccccc13)[C@@](C(=O)OC)(c1cc3c(cc1OC)N(C)[C@H]1[C@@](O)(C(=O)OC)[C@H](OC(C)=O)[C@]4(CC)C=CCN5CC[C@]31[C@@H]54)C2`, the Potency was 0.0084 µM (active).

Turning to `O=C1NC2CCCCN2C12CCN(CCCN1c3ccccc3CCc3ccc(Cl)cc31)CC2` (centres undefined), the Potency was 23.7 µM (active). Consider `Cc1nc(N)nc(N)c1-c1ccc(Cl)c(Cl)c1`, for which the Potency is 0.299 µM (active). On the same count and under the same terms, the same measure for `CCN(CC)CCOc1ccc(/C(=C(\Cl)c2ccccc2)c2ccccc2)cc1`: 18.8 µM (active).

`CCCCOC(=O)CCCCCCCCC(=O)OCCCC`: the “activity change, negative = cytotoxic” value is 9.57% (inactive). On to `COc1ccc([C@@H]2Sc3ccccc3NC(=O)[C@@H]2O)cc1`, for which the Potency was 7.5 µM (active). `CC(=O)O[C@@H]1C(=O)O[C@@H]2[C@H]1OC(=O)[C@@H]2OC(C)=O`: the “activity change, negative = cytotoxic” value was 2.1% (inactive). For `O=C(Nc1ccc(Cl)cc1)Nc1ccc(Cl)c(Cl)c1`, the Potency was 11.9 µM (active). `Cc1c(C)c2c(c(C)c1OC(=O)CCC(=O)OCCO)CC[C@@](C)(CCC[C@H](C)CCC[C@H](C)CCCC(C)C)O2`: the “activity change, negative = cytotoxic” value was -3.28% (inactive).

The next assay in a line: qHTS of pediatric cancer cell lines to identify multiple opportunities for drug repurposing: Primary screen for A673 cells (AID 1347092). For activity change, negative = cytotoxic: % is set by controls: 0 for no effect and ±100 for the full control effect. Note: nearly all actives have a fitted effect of over 45% in size. The conditions noted are these: A673 Ewing sarcoma viability, CellTiter-Glo ATP luminescence, 48 h; series mostly up to 46 µM; activity change, negative = cytotoxic: at the top concentration. A digest of the protocol: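 48 h compound exposure, A673, 500-1,000 cells/well, 37 degrees C/5% CO2. MIPE: 11-point, 0.78 nM-46 µM; NPC: 8-point, 0.59 nM-46 µM (final). Readout CellTiter-Glo luminescence after 15 min RT.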
`CCCCCCCCCCCCCCCC[n+]1ccccc1`: the Potency was 1.68 µM (active). On to `O=C(O)c1ccccc1Nc1cc(Cl)ccc1C(=O)O`, for which the “activity change, negative = cytotoxic” value is 0.0786% [at 16.1 µM] (inactive). As for `Cc1cc(OCCOCC[N+](C)(C)Cc2ccccc2)ccc1C(C)(C)CC(C)(C)C`, the Potency is 10.6 µM (active).

`CCCCCOc1ccc(C2SC(=O)NC2=O)cc1OCC` (centres undefined): the “activity change, negative = cytotoxic” value was 2.1% (inactive).

Consider `CCCCCCCCCCCCCC[N+](C)(C)C`, for which the Potency was 2.11 µM (active).

For the molecule `COC(=O)c1cc(S(N)(=O)=O)ccc1OC`, the “activity change, negative = cytotoxic” value was -1.07% (inactive). For `C=CC[N+]1([C@H]2C[C@H]3[C@@H]4CC[C@H]5C[C@H](OC(C)=O)[C@@H](N6CCCCC6)C[C@]5(C)[C@H]4CC[C@]3(C)[C@H]2OC(=O)CC)CCCCC1`, the “activity change, negative = cytotoxic” value is 2.06% (inactive). Take `CCCCCCCCCCCCCCCCCCNC(=O)OC1CCN(C(=O)OC[C@H](COC(=O)N(Cc2cccc[n+]2CC)C(=O)c2ccccc2OC)OC)CC1`: the Potency was 8.41 µM (active). Turning to `Nc1cc(C(F)(F)F)ccc1S`, the Potency was 21.1 µM (active). Turning to `CCCCCCCCCCCC[N+](C)(C)Cc1ccccc1`, the Potency was 8.41 µM (active).

As to `Cc1ccc(/C=N/n2c(-c3ccccc3)csc2=S)cc1`, the “activity change, negative = cytotoxic” value was -13.1% (inactive). For the molecule `CC[C@@]1(O)C(=O)OCc2c1cc1n(c2=O)Cc2c-1nc1ccccc1c2/C=N/OC(C)(C)C`, the Potency was 0.0335 µM (active).

Take `O=C(Nc1ccc(Cl)cc1)Nc1ccc(Cl)c(C(F)(F)F)c1`: the Potency is 21.1 µM (active).

With `CN1CCC(Nc2ncc3ncnc(Nc4ccc(F)c(Cl)c4)c3n2)CC1`, the Potency is 21.1 µM (active). Consider `CO[C@@H]1[C@@H](OC)[C@H](C)[C@@](O)(CC(=O)O)O[C@H]1[C@H](C)[C@H]1O[C@@]2(CC[C@@](C)([C@H]3CC[C@@](C)([C@@H]4O[C@@H]([C@H]5O[C@](C)(O)[C@H](C)C[C@@H]5C)C[C@@H]4OC4C[C@H](OC)[C@@H](OC)[C@H](C)O4)O3)O2)C[C@H](O)[C@H]1C` (some centres undefined), for which the Potency is 4.22 µM (active). Turning to `CCC(C(=O)OCCN1CCOC(c2ccccc2)C1C)c1ccccc1` (centres undefined), the “activity change, negative = cytotoxic” value was 13.5% (inactive). Still for that read-out and setting: the figure for `CCOC(=O)C(=O)CCc1ccccc1` is 16.2% (inactive). Consider `CCC1=C[C@@H]2CN(C1)Cc1c([nH]c3ccccc13)[C@@](C(=O)OC)(c1cc3c(cc1OC)N(C)[C@H]1[C@@](O)(C(=O)OC)[C@H](OC(C)=O)[C@]4(CC)C=CCN5CC[C@]31[C@@H]54)C2`, for which the Potency was 0.0106 µM (active). In the case of `Cc1nc(N)nc(N)c1-c1ccc(Cl)c(Cl)c1`, the Potency was 1.06 µM (active).

Consider `CCN(CC)CCOc1ccc(/C(=C(\Cl)c2ccccc2)c2ccccc2)cc1`, for which the Potency was 21.1 µM (active). In the case of `CCCCOC(=O)CCCCCCCCC(=O)OCCCC`, the “activity change, negative = cytotoxic” value is -0.693% (inactive). As to `CC(=O)O[C@@H]1C(=O)O[C@@H]2[C@H]1OC(=O)[C@@H]2OC(C)=O`, the Potency is 13.3 µM (active). For the molecule `O=c1[nH]sc2cc(Cl)ccc12`, the Potency is 0.001 µM (active). For `OC1(c2ccc(Cl)c(C(F)(F)F)c2)CCN(CCCC(c2ccc(F)cc2)c2ccc(F)cc2)CC1`, the Potency is 10.6 µM (active).

Turning to `Nc1c2ccccc2nc2ccccc12`, the Potency is 6.68 µM (active). Regarding `O=C1OC2(c3ccccc31)c1cc(I)c(O)c(I)c1Oc1c2cc(I)c(O)c1I`, the “activity change, negative = cytotoxic” value is -16.1% (inactive). With `Nc1ccc2cc3ccc(N)cc3nc2c1`, the Potency was 13.3 µM (active). For `CC(=O)Oc1ccc(C2(c3ccc(OC(C)=O)cc3)Oc3ccccc3NC2=O)cc1`, the Potency is 13.3 µM (active).

The values are drawn from PubChem BioAssay (NCATS).
